In the library only some 11% were active in any assay of this set; here they are far more common.
G9a inh: blocks human histone lysine methyltransferase G9a. Potency, µM (titrated, usually from 102 µM), usual class: inhibitors. 8.8% of 350,000 active. AID 504332. G9a H3K9 monomethylation, AlphaScreen, 2 h; note: nearly all actives have a fitted effect of over 75% in size
Target sequence (Q96KQ7 913-1193 limits assumed): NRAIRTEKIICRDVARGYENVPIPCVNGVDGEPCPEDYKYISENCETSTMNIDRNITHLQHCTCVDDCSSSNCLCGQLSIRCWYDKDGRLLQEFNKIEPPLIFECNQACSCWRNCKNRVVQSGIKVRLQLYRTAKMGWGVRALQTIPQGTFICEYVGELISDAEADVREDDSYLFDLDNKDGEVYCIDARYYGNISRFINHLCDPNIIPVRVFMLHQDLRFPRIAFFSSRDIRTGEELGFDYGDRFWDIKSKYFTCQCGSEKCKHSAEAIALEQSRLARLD
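Chemiluminescent proximity detection of H3K9 monomethylation, read after 10 min bead incubation in the dark. Reaction: 20 nM G9a, 500 nM biotin-H3K9 peptide, 20 uM SAM cofactor, 2 h, room temperature, following 15 min enzyme-compound preincubation.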
Coupling enz: counter-screen for Giardia aldolase inhibitors: coupling enzyme system; coupling enzyme system counterscreen, AmpLite Red fluorescence; 0.67% of 290,000 active; activity change, negative = inhibition, % at 58.2 µM, hits read low; in the data active = activity change below about -30%
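Final compound at 57.5 uM, incubated 10 min at RT with coupling enzyme reagent (glyceraldehyde-3-phosphate), then 20 min with substrate and AmpLite Red detection. Fluorescence read at 525/598 nm; tests interference with the coupling assay, not aldolase inhibition.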
Tau fluor cs: counter-screen for tau fibril formation inhibitors | Potency, µM (titrated, usually from 57.7 µM) | tau K18 P301L Alexa594 fluorescence, heparin fibrillization | 0.93% of 280,000 active | AID 1463; note: nearly all actives have a fitted effect of over 55% in size
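Human K18 P301L tau (15 uM unlabeled plus 0.24 uM Alexa 594-labeled, final) in 100 mM sodium acetate pH 7 was mixed with compound and 20 uM heparin and incubated 6 hr at 37 C.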
Tau fibril ThT: inhibitors of human tau fibril formation, thioflavin T binding; 2.1% of 270,000 active; recombinant tau K18 P301L, heparin-induced fibrillization, ThT fluorescence; Potency, µM (titrated, usually from 57.4 µM), actives largely listed as inhibitors; note: nearly all actives have a fitted effect of over 55% in size
Target sequence (P10636 561-689 P618L limits assumed): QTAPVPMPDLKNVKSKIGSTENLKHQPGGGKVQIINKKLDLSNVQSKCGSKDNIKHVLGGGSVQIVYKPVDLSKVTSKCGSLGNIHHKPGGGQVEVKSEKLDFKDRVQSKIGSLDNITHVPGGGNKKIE
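ThT emission at 510 nm, taken 1 hr after adding 30 uM dye, quantifies aggregates formed when 20 uM heparin acts on human tau K18 P301L for 6 hr at 37 C.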
Tau fibril FP: inhibitors of human tau fibril formation | P10636 | K18 P301L tau heparin fibrillization, Alexa594 FP, 6 h | Potency, µM (series often up to 57.7 µM), actives largely listed as inhibitors | 0.39% of 280,000 active; note: nearly all actives have a fitted effect of over 55% in size
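K18 P301L tau (15 uM unlabeled/0.24 uM Alexa 594-labeled, final) + compound + heparin 20 uM final; 100 mM NaOAc pH 7; 6 hr 37 C; ThT 30 uM final added, 1 hr RT; FP ex 555/em 632 nm.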
Sfp PPTase inh: Sfp phosphopantetheinyl transferase inhibition | Potency, µM, usual class: inhibitors | Biochemical Sfp PPTase activity, qHTS | 3.5% of 310,000 active | AID 1490;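 note: the enzyme is Sfp with the accession as filed and its product quenches rhodamine fluorescence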
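After 15 min at room temperature with compound, 15 nM Sfp received 5 uM rhodamine-CoA plus 12.5 uM BHQ-2-ybbR (50 mM Hepes pH 7.6, 10 mM MgCl2). Rate came from the fluorescence difference over 30 min, ex 525/em 598 nm.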
Hits are given with their value; i = inactive; ? = inconclusive; nt = not tested or not shown; [ ] = remark or other dose. Unless noted, calls come from the whole dose curve; as a rule, active = well fitted curve in the direction sought with a large enough effect; inconclusive = small, poorly fitted or top-dose-only effect, or another doubt; inactive = no such curve, though single readings can be large; an effect the other way counts as inactive or inconclusive.

SMILES | G9a inh | Coupling enz | Tau fluor cs | Tau fibril ThT | Tau fibril FP | Sfp PPTase inh
Cc1nn(-c2ccccc2)c(C)c1S(=O)(=O)O | 44.7µM | i | i | i | i | i
O=C(NCC(c1ccc(F)cc1)N1CCOCC1)c1cccc(Br)c1 (centres undefined) | ? | i | i | i | i | i
CC(C)n1c(=O)n(CC(=O)NCC2CCCO2)c(=O)c2c3c(sc21)COC(C)(C)C3 (centres undefined) | i | nt | nt | nt | nt | i
O=C(CSCc1ccc([N+](=O)[O-])cc1)N/N=C/c1cccnc1 | 25.1µM | i | i[2.34 µM] | i | i | i
COc1cc(/C=C2/SC(=S)NC2=O)ccc1OS(=O)(=O)c1ccc(C)cc1 | 20µM | i | ? | 16µM | i | 25µM
CCOc1ccc2[nH]c(=O)c(CN(Cc3ccco3)Cc3nnnn3Cc3ccccc3)cc2c1 | ? | i | i | ? | i | i
CCOc1cc(/C=C2\SC(=NC)N(C)C2=O)c(Br)cc1OC(C)=O | i | i | nt | nt | nt | i
CC(/C=N/NC(=O)c1n[nH]c2c1CCC2)=C\c1ccccc1 | i | i | i | ? | i | i
CC1Cc2ccccc2N1C(=S)NC(=O)C1(C)CC1(Cl)Cl (centres undefined) | i | i | i | i | i | i
CN1CCN(CC(O)COc2ccc(Cl)cc2)CC1 (centres undefined) | 56µM | i | i | i | i | i
O=C(CNc1ccccc1)N/N=C/c1c[nH]c2ccccc12 | i | i | i | i | i | i
CN=c1scc(C)n1/N=C/c1ccc(O)cc1 | ? | i | i | ? | i | i
CC(=O)c1cccc(OCc2cc(C(=O)N(C)CCc3ccccn3)no2)c1 | i | i | nt | nt | nt | i
COc1ccccc1CNC(=O)C1CCC(=O)N(CCCc2ccccc2)C1 (centres undefined) | i | i | nt | nt | nt | i
O=C(N/N=C/c1cccc([N+](=O)[O-])c1)c1ccc2c(c1)OCCO2 | i | i | i | ? | i | i
Cc1cnc(C(=O)Nc2ccccc2-n2cccc2)cn1 | ? | i | i | i | i | 45µM
O=[N+]([O-])c1ccccc1S(=O)(=O)N1CCN(CC2CC=CCC2)CC1 (centres undefined) | 20µM | i | i | i | i | ?
Cc1ccc(C(=O)c2ccccc2C(=O)O)c(O)c1 | i | i | i | i | i | i
CC(C(=O)N(C)C1CCS(=O)(=O)C1)N1C(=O)/C(=C/c2ccc(F)cc2)SC1=S (centres undefined) | ? | nt | nt | nt | nt | 50µM
CCOc1ccc(C2NC(=O)NC(C)=C2C(=O)OCc2ccccc2)cc1 (centres undefined) | i[0.501 µM] | i | nt | nt | nt | i
CCc1cccc2cc3c(N)c(C(=O)Nc4ccc(S(=O)(=O)N5CCCC5)cc4)sc3nc12 | ? | i | ? | 5.6µM | ? | i
CCCCc1ccc(NC(=S)NCc2cccc(OC)c2)cc1 | i | i | ? | i | i | i
Cc1ccc(Nc2nc(C)cc(C)n2)c(C(=O)O)c1 | 8.9µM | nt | i | i | i | nt
Cc1cccc(OCCCC(=O)Nc2ccc(N3CCOCC3)cc2)c1 | 13µM | i | i | ? | i | i
COc1ccc(Cl)cc1NC(=O)NN1CCN(C)CC1 | 50µM | nt | nt | nt | nt | i
SMILES | G9a inh | Coupling enz | Tau fluor cs | Tau fibril ThT | Tau fibril FP | Sfp PPTase inh
COc1cc(NCCCC(C)N)c2ncccc2c1 (centres undefined) | ? | -57.6 | ? | 25.1µM | ? | 56.2µM
CCCOC(=O)c1ccc(NC(=O)/C=C/c2cccs2)cc1 | i | i | 14µM[quencher] | i | ? | ?
CC(C)Nc1nc(NC(C)C)nc(C(=O)OCCO)n1 | ? | i | i | i | i | i
O=C(NC(CO)(CO)CO)[C@@H]1CCCN1S(=O)(=O)c1cccc2cccnc12 | i[2.33 µM] | nt | nt | nt | nt | nt
CC1(C)Oc2ccc3ccc(=O)oc3c2/C(=C/NNC(N)=S)C1=O | 7.1µM | i | nt | nt | nt | i
Cc1cc(=O)c(C(=O)Nc2cccc(C(=O)NC3CC3)c2)nn1-c1ccccc1Cl | i[12.7 µM] | nt | nt | nt | nt | nt
CC(C)c1cccc2nc3c(c([Si](C)(C)C(C)(C)C)c12)Cn1c-3cccc1=O | nt | i | i | i | i | 79µM
COc1ccc(NC(=S)NC(NC(=O)c2ccccc2Cl)C(Cl)(Cl)Cl)c([N+](=O)[O-])c1 (centres undefined) | i[12.7 µM] | i | ? | ? | i | i
C=Cc1ccc(Cn2c(=O)cc(C)c3c(C)nn(C)c32)cc1 | i | nt | i | ? | i | nt
COc1ccc(C(=O)NCCNc2nc3ccc(C)cc3cc2C#N)cc1 | 44.7µM | i | nt | nt | nt | ?
O=C(c1cccs1)c1no[n+]([O-])c1C(=O)c1cccs1 | 10µM | -67 | ? | ? | ? | 32µM
CCOC(=O)N1CCN(C(=O)CNCc2cccs2)CC1 | 31.6µM | i | i | i | i | i
CC1CCCC(N2CCN(C(=O)c3ccc([N+](=O)[O-])cc3)CC2)C1 (centres undefined) | 22µM | i | nt | nt | nt | i
C/C(=N\Nc1ccc(Cl)c(C(=O)O)c1)c1cc2ccccc2o1 | 28µM | i | i | ? | i | i
COc1cccc(/C(O)=C2/C(=O)C(=O)N(Cc3ccco3)C2c2ccncc2)c1 (centres undefined) | 28.2µM | i | i | ? | i | i
Brc1ccc(C2=Nc3cccc4cccc(c34)N2)o1 | 16µM | i | ? | ? | i | i
COc1ccc(N(C)C(=O)c2cc(S(=O)(=O)N3CCc4ccccc43)cn2C)c(OC)c1 | i | nt | ? | i | i | nt
CCCc1cc(C(=O)NNC(=S)Nc2cccc(C)c2)cs1 | 8.9µM | i | ? | ? | i | i
CCOC(=O)c1cc(C#N)c(N2CCN(c3ccc(OC)cc3)CC2)[nH]c1=O | 5.01µM | i | i | ? | i | i
Cc1cc(C(=O)NNC(=O)CCCCC(=O)NNC(=O)c2cc(C)[nH]n2)n[nH]1 | 4µM | i | i | i | i | 79µM
Cc1cccc(OCC(=O)Nc2ccc(S(=O)(=O)N(Cc3ccccc3)c3ccccc3)cc2)c1 | i | nt | ? | i | ? | nt
CCc1sc(C(=O)NCc2ccco2)cc1Br | 56µM | i | nt | nt | nt | i
CCOc1ccc(NC(=S)NCCCn2ccnc2)cc1 | i | i | i | i | i | i
COc1cccc2cc(C(=O)C3=C(O)C(=O)N(CCN(C)C)C3c3ccc(F)cc3)oc12 (centres undefined) | 50µM | i | i | i | i | i
CCOC(=O)C1CCCN(CC(=O)NC2CC2)C1 (centres undefined) | 1.6µM | i | i | i | i | i
Cc1nn(-c2ccccc2)c(Cl)c1/C=N/N1CCN(c2ccccn2)CC1 | i[0.0925 µM] | i | i | ? | i | i
CCCCCn1c(=N)c(S(=O)(=O)c2ccccc2)cc2c(=O)n3ccccc3nc21 | i | nt | i | i | i | nt
COc1ccc(CN(C(=O)Cc2coc3ccc(C)cc23)C2CCS(=O)(=O)C2)cc1 (centres undefined) | i | nt | i | i | i | nt
O=[N+]([O-])c1ccc(-c2cn(-c3ccccc3)c(=S)[nH]2)cc1 | ? | i | i | ? | i | i

Screening data as filed in PubChem.
